# SW480 rereplic = A quantitative high throughput screen for small molecules that induce DNA re-replication in SW480 colon adenocarcinoma cells; Potency, µM (series often up to 46.1 µM), for inactives: top-dose re-replication activation, usual class: activators; SW480 DNA re-replication, Hoechst DNA content imaging, 48 h; 340,000 tested, 1.8% active; further: potency means the concentration at half of the fitted maximal effect; % of control where 0% means no effect; nearly all actives have a fitted effect of over 55% in size
#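 Compounds, transferred as 23 nL by pin tool, were incubated with cells for 48 hr; DNA content per nucleus was then quantified by Hoechst staining and fluorescence plate imaging.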
# MCF10A rereplic = A quantitative high throughput screen for small molecules that induce DNA re-replication in MCF 10a normal breast cells; MCF 10A DNA re-replication, Hoechst nuclear intensity, 48 h; Potency, µM (top dose mostly 46.1 µM), for the others: at the highest dose activity, positive = re-replication, usual class: activators; 350,000 tested, 2.9% active; further: potency means the concentration at half of the fitted maximal effect; % of control where 0% means no effect; nearly all actives have a fitted effect of over 50% in size
# IL-1B inflam inh = qHTS for Inhibitors of Inflammasome Signaling: IL-1-beta AlphaLISA Primary Screen; activity change, % at 57.5 µM; 360,000 tested, 4.7% active; THP-1 LPS/ATP IL-1B secretion, AlphaLISA, 16 h; active compounds read low; in the data active means activity change below about -50%; inconclusive means mostly about -30% to -49%; further: on the % scale 0 is the no-effect control and ±100 the full control effect
#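 THP-1 cells pretreated 1 hr with compounds (up to 57.5 uM final), then stimulated with LPS (250 ng/mL final) plus ATP (1.25 mM final); secreted IL-1B measured by AlphaLISA after 16 hr, decreased signal indicating inhibition.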
# RORgamma inh = qHTS for inhibitors of ROR gamma transcriptional activity; 310,000 tested, 5.4% active; Drosophila S2 Gal4-RORgamma UAS-luciferase reporter, 20 h; Nuclear receptor ROR-gamma (Mus musculus), P51450; AID 2551, 2010; Potency, µM (doses to about 53.6 µM), inactives show at the highest dose activity change, negative = inhibition, most hits filed as inhibitors; further: potency means the concentration at half of the fitted maximal effect; on the % scale 0 is the no-effect control and ±100 the full control effect; nearly all actives have a fitted effect of over 60% in size
# Target sequence (P51450 whole entry, looked up, the tested form may be a part): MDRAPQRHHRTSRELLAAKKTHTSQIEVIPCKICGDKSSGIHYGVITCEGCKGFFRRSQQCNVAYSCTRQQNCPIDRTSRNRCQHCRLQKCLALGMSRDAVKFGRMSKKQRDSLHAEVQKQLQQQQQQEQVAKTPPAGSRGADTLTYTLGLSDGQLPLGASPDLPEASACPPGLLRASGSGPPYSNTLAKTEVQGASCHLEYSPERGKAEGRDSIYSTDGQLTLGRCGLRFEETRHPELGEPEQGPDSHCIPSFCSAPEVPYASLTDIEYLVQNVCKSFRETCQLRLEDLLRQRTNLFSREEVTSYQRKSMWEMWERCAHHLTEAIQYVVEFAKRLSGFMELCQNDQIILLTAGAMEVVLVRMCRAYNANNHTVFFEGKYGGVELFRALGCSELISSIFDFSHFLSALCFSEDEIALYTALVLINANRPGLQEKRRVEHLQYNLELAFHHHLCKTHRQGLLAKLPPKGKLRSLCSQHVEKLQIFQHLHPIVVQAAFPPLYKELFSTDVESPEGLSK
#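 In this cell-based reporter format, copper sulfate (700 uM final) drives Gal4–ROR gamma fusion expression from a metallothionein promoter in Drosophila Schneider cells; compounds preincubated 1 hr, reporter read after 20 hr at ambient temperature.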
# Gal4-VP16 FLuc = VP16 counterscreen qHTS for inhibitors of ROR gamma transcriptional activity. Drosophila S2 Gal4-VP16 UAS-luciferase, luminescence, 20 h. Potency, µM (highest dose often 53.6 µM), inactives show at the top dose activity, negative = inhibition, most hits filed as inhibitors. 310,000 tested, 3.5% active;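 further: Gal4-VP16 expression switched on by copper sulfate through the metallothionein promoter; potency means the concentration at half of the fitted maximal effect; on the % scale 0 is the no-effect control and ±100 the full control effect; nearly all actives have a fitted effect of over 50% in size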
# * = called active by the depositor; ? = inconclusive; . = no result shown; ! = not active in a repeat; [ ] = another dose, or the depositor's remark. The list is not random: actives were taken first. Their share in the collection is about 11%. Unless noted, the call rests on the fitted dose curve; in most records, active means well fitted curve in the direction sought with a large enough effect; inconclusive means small, poorly fitted or top-dose-only effect, or another doubt; inactive means no such curve, though single readings can be large; an effect the other way counts as inactive or inconclusive.
SMILES,SW480 rereplic,MCF10A rereplic,IL-1B inflam inh,RORgamma inh,Gal4-VP16 FLuc
COCCC(=O)N1CCc2c([nH]c3ccccc23)C1C(C)(C)C (stereo not given),-2%,0%,26,0%,4%
CSc1ncccc1C(=O)OCC(=O)NCCCc1ccccc1,-7%,-4%,19,.,.
CC(=O)Nc1ccc(S(=O)(=O)N2CCN(C(=O)c3ncoc3-c3ccccc3)CC2)cc1,3%,18%,14,8%,28%
O=C(C[C@H]1C(=O)N(c2ccccc2)C[C@@H]1Cc1ccccc1)Nc1ccccc1,.,.,5,.,.
C/C=C/c1ccc2c(c1)O[C@@H](CN(C)C(=O)c1ccc(F)cc1)[C@@H](C)CN([C@H](C)CO)S2(=O)=O,.,.,-3,.,.
C=CCn1c(O)c(N=O)c2cc(C)ccc21,5%,0%,-52*,24%,7%
Cc1onc(-c2ccccc2)c1C(=O)NC1CCC(C)CC1 (stereo not given),1%,1%,34,.,.
CC(C)(C)OC(=O)C1=NOC2(C=CC(=O)C=C2)C1,.,.,.,?,13µM*!
CCOc1ccc(NC(=S)NNC(=O)c2ccc(Br)cc2)cc1,-12%,1%,-64*,-27%,-4%
O=C(c1ccc(CNS(=O)(=O)c2ccc(Br)cc2)cc1)N1CCCCCC1,9%,12%,-4,?,-12%
C/C(=N\NC(=S)Nc1ccccc1C)c1ccc(O)cc1,0%,2%,-2,10µM*,?
Nc1ccccc1SCC1CSc2nc3ccccc3c(=O)n21 (stereo not given),-4%,-7%,15,?,3%
C[C@H](O)C(N)C(=O)O (stereo not given in full),.,.,.,-29%,-5%
Nc1ccc2c(c1)[nH]c(=O)c1cc(N)ccc12,.,.,-5,.,.
Cc1ccc(SC(C)C(=O)NC(N)=O)c(C)c1 (stereo not given),-3%,0.58µM*,0,-9%,7%
Cc1cc(C)c2nc(NNC(=O)c3cc(-c4cccs4)nc4ccccc34)sc2c1,?,?,115,1.8µM*,10µM*
COc1ccc(/C=C/c2ccc3cccc(O)c3n2)cc1Br,10%,6%,10,2µM*,3.2µM*
O=C(O)C(Cc1cc(I)c(O)c(I)c1)c1ccccc1 (stereo not given),8%,?,.,-2%,-11%
Cc1ccc(NC(=O)c2ccc(COc3ccccc3[N+](=O)[O-])o2)nc1,-5%,16%,-7,.,.
N#C/C(=C\c1ccccc1OCc1ccc(C(=O)O)cc1)C(=O)Nc1ccc(O)cc1,3%,23µM*,?,-21%,18%
O=S(=O)(c1ccc2nc(Nc3ccccc3)ccc2c1)N1CCCCC1,2.8µM*,?,-67*,29%,-4%
O=C(CCl)N(c1ccccc1)C1CCCCC1,?,21%,-101*,0.71µM*,3.5µM*
Cc1c(NC(=O)/C(C#N)=C/c2ccc(-c3ccc(Cl)cc3)o2)c(=O)n(-c2ccccc2)n1C,15%,-1%,-62*,?,?
COc1ccccc1Nc1nnc(SCc2nnc(-c3cc(OC)c(OC)c(OC)c3)o2)s1,?,21µM*,-5,36%,20%
NCCCC[C@H](NC(=O)[C@H](Cc1c[nH]c2ccccc12)NC(=O)[C@H](CC(=O)O)NC(=O)[C@H](Cc1cnc[nH]1)NC(=O)[C@H](CO)NC(=O)[C@H](Cc1c[nH]c2ccccc12)NC(=O)[C@H](Cc1cnc[nH]1)NC(=O)[C@@H]1CCC(=O)N1)C(=O)N1CCC[C@H]1C(=O)NCC(N)=O,.,.,.,10%,-12%
SMILES,SW480 rereplic,MCF10A rereplic,IL-1B inflam inh,RORgamma inh,Gal4-VP16 FLuc
CC1(C)CC(N=Cc2c(O)n(Cc3ccc4c(c3)OCO4)c(=O)c3ccccc23)CC(C)(C)N1,?,0%,-107*,?,-14%
COc1ccc(C)c2sc(N(CCCN(C)C)C(=O)c3ccc4c(c3)OCCO4)nc12,?,12%,?,.,.
COCCNC(=S)N(CCO)Cc1cc2cc3c(cc2[nH]c1=O)OCCO3,7%,-8%,0,-1%,-8%
O=C(Cc1ccccc1)Nc1ccccc1N1CCCC1,-11%,5%,2,8%,6%
COC(=O)NC(c1ccccc1)C1(C(=O)OC)C(=O)Cc2ccccc21 (stereo not given),.,.,.,19%,4%
O=C(NC(=S)Nc1ccccc1N1CCOCC1)c1cccs1,0%,?,1,6.3µM*,14µM*
NC(=O)c1c(NC(=O)c2ccccc2)sc2c1CCN(Cc1ccccc1)C2,?,?,-11,-13%,?
O=C(NCCc1ccccc1)c1ccccc1Cl,-4%,8%,-1,8.9µM*,7.9µM*
O=C(Nc1ccc(-c2n[nH]c(=S)o2)cc1)c1ccccc1Br,-1%,-4%,44,-44%,-16%
O=C(NC(=S)N1CCN(c2ccc(F)cc2)CC1)c1cccs1,?,-3%,34,45µM*,0.56µM*
COC(=O)[C@H](Cc1ccccc1)NC(=O)C1CCN(C(=O)[C@H](C)NS(=O)(=O)c2ccc(C)cc2)CC1,3%,-2%,-50*,-12%,2%
Cc1ccc2c(c1)C=CC(C)N2C(=O)c1ccccc1 (stereo not given),1%,30%,41,9%,-4%
CN(C)c1ccc(-c2nc(Nc3ccncc3)c3ccccc3n2)cc1,.,.,.,?,16µM*
CC(C)(C)NC(=S)NNC(=O)[C@H]1C[C@@H]1c1ccccc1,-6%,-1%,1,0.56µM*,-23%
CNC(=S)Nc1ccc2nc(C)c(C)nc2c1,-27%,201%[0.0737 µM],16,24%,-6%
CN(CC(=O)Nc1ccc(F)cc1)C(=O)COc1ccccc1Cc1ccccc1,-1%,?,-69*,.,.
O=C(/C=C/c1ccc(F)cc1)NC(=S)Nc1ccccc1O,11%,9%,?,?,?
Cn1c(-c2c(N)n(-c3ccccc3)c3nc4ccccc4nc23)nc2ccccc21,15µM*,8.2µM*,0,1.1µM*,3.5µM*
CCCCCn1c(=S)[nH]c2cc(C(=O)N3CCN(C(=O)OCC)CC3)ccc2c1=O,-2%,?,55,?,?
Cc1onc(-c2ccccc2Cl)c1C(=O)NCc1ccc(F)cc1,-5%,5%,41,-6%,-14%
CCn1cc(C(=O)O)c(=O)c2cnc(N3CCN(C(=S)Nc4ccc(F)cc4)CC3)nc21,-11%,-1%,-9,24%,-9%
COc1cccc(C(=Cc2ccc([N+](=O)[O-])cc2)C(=O)O)c1,.,.,25,.,.
Cc1ccc(S(=O)(=O)N2CCC(C(=O)OCC(=O)N(Cc3ccccc3)C(C)C)CC2)cc1C,.,.,44,.,.

# Screening results as filed in PubChem BioAssay.
